Screening results from PubChem.
LDHA block: inhibitors of human lactate dehydrogenase A. AID 1347041. activity change, % (values are at about 110 or 230 µM). actives 0.15% (n = 480,000). purified LDHA, NADH/diaphorase-resazurin fluorescence; stronger effect = lower value. P00338; in the data active means activity change below about -30%;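 further: plate controls were DMSO wells for no effect and wells without enzyme for full effect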
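Enzyme activity of human lactate dehydrogenase 5 (2 nM; 0.06 mM NADH, 0.2 mM pyruvate, 5 min, RT) is measured via a resazurin/diaphorase fluorescence readout of residual NADH.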
TRHR ag: agonists of human TRH receptor | P34981 | TRHR cells, calcium flux fluo-8, FDSS agonist mode | activation, % at 2 µM | actives 0.18% (n = 360,000) | AID 493084; further: 0% is about no effect
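Steps: seed TRHR cells overnight; add fluo-8 no-wash Ca dye, RT 30 min–1.5 h; record 10 s baseline; pin-transfer compounds; monitor fluorescence 1 cycle/s for the agonist window. Calcium increases flag candidate agonists.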
D1 ag: agonists of human D1 dopamine receptor; P21728; HEK293 T-REx D1 cells, calcium flux, agonist mode; activation, % at 2 µM; actives 1% (n = 360,000); AID 504660; further: 0% is about no effect
Target sequence (P21728 whole entry, looked up): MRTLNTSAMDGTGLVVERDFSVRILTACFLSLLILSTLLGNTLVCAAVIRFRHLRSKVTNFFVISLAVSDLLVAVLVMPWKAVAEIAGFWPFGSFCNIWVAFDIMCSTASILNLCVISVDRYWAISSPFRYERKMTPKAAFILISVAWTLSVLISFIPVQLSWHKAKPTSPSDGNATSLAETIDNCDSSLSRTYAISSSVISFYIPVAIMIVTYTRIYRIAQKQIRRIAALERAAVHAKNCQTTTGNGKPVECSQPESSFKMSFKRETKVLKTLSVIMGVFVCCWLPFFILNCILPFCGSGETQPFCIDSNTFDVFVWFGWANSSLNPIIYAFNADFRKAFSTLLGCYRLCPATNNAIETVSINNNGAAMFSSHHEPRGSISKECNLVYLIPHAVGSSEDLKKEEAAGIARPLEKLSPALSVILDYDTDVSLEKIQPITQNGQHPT
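Agonism was scored from calcium flux recorded over 180 s (1 read/s) after pintool compound addition, following a 10-cycle baseline. Cells were inducible force-coupled HEK293 TREx D1, plated overnight at 30 C and loaded with no-wash calcium dye.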
D1 antagonist: human D1 dopamine receptor antagonism; activity change, negative = inhibition, % at 10 µM; HEK293 TREx D1 cells, calcium flux, dopamine EC80; stronger effect = lower value; actives 3.2% (n = 360,000); AID 504652; P21728; in the data active means activity change below about -30%; further: on the % scale 0 is the no-effect control and ±100 the full control effect
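Antagonism measured as reduced calcium response to an EC80 dopamine addition following 180 s compound pre-read; cells were inducible HEK293 Trex D1 plated overnight at 30 C, read kinetically at 1 cycle/sec.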
TRHR enhancer: allosteric enhancers of human TRH receptor. TRHR cells, fluo-8 calcium fluorescence, EC20 TRH enhancement. actives 0.66% (n = 360,000). enhancement, % at 2 µM. AID 493056. P34981; in the data active means enhancement above about 30%; further: 0% is about no effect
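TRHR-expressing cells loaded with fluo-8 calcium dye were read kinetically (ex 480/em 530) during compound addition, then stimulated with an EC20 of TRH (10 nM final). Enhancement of the Gq-mediated intracellular calcium response was scored.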
D1 PAM: enhances dopamine response at the human D1 receptor; HEK293 TREx D1 cells, calcium flux, dopamine EC20 potentiation; potentiation, % at 10 µM; actives 0.036% (n = 360,000); in the data active means potentiation above about 30%; further: 0% is about no effect
* marks the source's active call; other numbers are inactive results; . = no result given; ! = not active in a repeat. Most compounds without a hit are left out; they make up all but 3.6% or so of the library. Unless noted, no stated cut-off is given here; in the data, active means activation above about 30%; inactive means the rest.

SMILES	LDHA block	TRHR ag	D1 ag	D1 antagonist	TRHR enhancer	D1 PAM
CC(=O)Nc1cc(C(=O)N2CCOCC2)ccc1S(=O)(=O)c1ccc(C)cc1	-3	0	1	-31*	1	2
CCOC(=O)N1CCN(C(=O)CN(c2ccc(F)cc2)S(C)(=O)=O)CC1	13	.	.	.	.	.
CCN1CCN(c2ccc(S(=O)(=O)N3CCOCC3)cc2NC(=O)c2ccccc2SC)CC1	-6	0	4	4	-10	-5
Cc1ccccc1Nc1nn2c(=O)c3ccc(C(=O)NCc4ccccc4)cc3nc2s1	1	0	-1	11	0	-5
N#Cc1cccc(NC(=O)CCSCc2ccccn2)c1	-2	.	.	.	.	.
CC(C)Cn1cc(NC(=O)Nc2ccccc2)c2ccccc2c1=O	24	.	.	.	.	.
Cc1onc(-c2ccccc2)c1C(=O)OCC(=O)NC(C)c1ccc(Cl)cc1 (stereo not drawn)	-10	4	71*	-10	-3	.
CCOc1ccc(CSC(=N)N)cc1	-2	-1	25	21	15	-3
CCOC(=O)Cc1csc(NC(=O)c2sc3nc4c(C)cc(C)cc4cc3c2N)n1	-21	38*	85*	2	21	-3
COc1cc(OC)c(-c2c3cc(O)c(=O)cc-3oc3cc(O)c(O)cc23)cc1OC	30	266*	626*	71	152*	32*
CCOC(=O)c1c(NC(=S)NCc2ccccc2)sc2c1CCN(C(=O)OCC)C2	-4	1	3	-40*	-14	-2
CCOC(=O)c1nc2ccccc2nc1N1CCN(c2ccc(Cl)cc2)CC1	0	.	.	.	.	.
CCOc1cccc(C(=O)N2CCC(c3nc4ccccc4s3)CC2)c1	-5	0	0	-36*	5	-2
Cc1ccc(C(=O)NC(NC(=S)Nc2ccc(S(N)(=O)=O)cc2)C(Cl)(Cl)Cl)cc1 (stereo not drawn)	-34*	0	6	-18	0	-7
CC(C)CCNC(=O)C(=O)NCCC1=CCCCC1	0	0	2	-47*	0	-3
CSC1=N/C(=C\c2cccnc2)C(=O)N1c1ccccc1	-10	0	3	-43*	-2	-9
COc1cc(Cc2cnc(N)nc2N)cc(OC)c1OC	-4	1	-1	-48*!	5	4
COc1ccccc1Nc1c2ccccc2nc2ccccc12	-4	0	3	-52*	0	-6
CC(C)CN(CC(C)C)S(=O)(=O)N1CCC(C(=O)NCc2cccnc2)CC1	-4	-2	2	21	7	4
NC(=O)CN1c2ccc(Br)cc2-c2ccccc2S1(=O)=O	-6	.	.	.	.	.
CCN(CC)CCNc1nc2c(c(=O)n(C)c(=O)n2C)n1Cc1ccc(C)cc1	11	.	.	.	.	.
O=C(NCCO)c1cccc(Nc2nc(-c3ccccc3)c3cc(Cl)ccc3n2)c1	0	0	0	-24	31*	4
Cc1c(CC(=O)O)c(=O)oc2cc(OCc3ccc(F)cc3)ccc12	-2	.	.	.	.	.
COc1ccc(C(=O)c2sc3nc(C)cc(-c4cccs4)c3c2N)cc1OC	-4	21	82*	31	-12	0
CC1C(c2ccccc2)N(C)C(c2ccccc2)C(C)C1(O)C#Cc1ccccc1 (stereo not drawn)	2	1	11	-1	39*	-4
SMILES	LDHA block	TRHR ag	D1 ag	D1 antagonist	TRHR enhancer	D1 PAM
Cc1ccccc1C(=O)OCn1nnc2ccccc2c1=O	-4	0	1	-12	0	-2
COc1ccc(-n2c(O)c(/C=N/Nc3nc(C)cc(C)n3)c3ccccc3c2=O)cc1OC	-1	0	-2	16	-2	3
Cn1cccc1/C=N\NC(=O)C1COc2ccccc2O1 (stereo not drawn)	-2	0	1	-38*	-5	-10
COc1ccc(/C=C(/C(=O)c2ccccc2)c2nc3ccccc3s2)cc1	12	.	.	.	.	.
CCOC(=O)C1C(=O)NC(N2CCN(Cc3ccccc3)CC2)=NC1c1ccco1 (stereo not drawn)	-9	0	1	-36*	0	-1
CSc1oc(-c2ccco2)nc1S(=O)(=O)c1ccccc1	-4	0	0	10	-9	8
CCOC(=O)c1c[nH]n(-c2ccccc2)c1=O	-8	0	1	-15	0	-5
Cc1cc(O)c2c(C)c(CC(=O)NCCN3CCOCC3)c(=O)oc2c1	1	.	.	.	.	.
CCn1c(CSc2nc3ccccc3[nH]2)nc2cc(C(=O)O)ccc21	-30*	0	0	-6	2	-3
CCN(c1ccccc1)S(=O)(=O)c1ccc(C(=O)Oc2ccc(C(C)=O)cc2)cc1	1	1	24	-38*	-6	-9
Cc1ccc2nc(Cl)c(CNCc3ccccc3)cc2c1	-5	0	4	-35*	27	5
Cc1ccc(/C=C/C(=O)c2ccccc2)o1	13	.	.	.	.	.
CCCCc1c(C)[nH]n(-c2nc(C)c(C(=O)Nc3cccc(OC)c3)s2)c1=O	-36*	.	.	.	.	.
Cc1cc(Oc2c(C(F)(F)F)oc3c(CN4CCC(C)CC4)c(O)ccc3c2=O)cc(C)c1Cl	-13	0	-1	-7	10	-4
Fc1ccccc1COc1ccc(Br)cc1CNCC1CCCO1 (stereo not drawn)	-11	0	12	-50*	-3	-12
Cc1cccc(N2CCN(C(=O)c3ccc4nc[nH]c4c3)CC2)c1C	-2	-1	20	-46*	2	-7
O=C(NCCS(=O)(=O)N1CCN(c2ccccc2F)CC1)c1ccc(F)c(F)c1	1	0	0	-33*	-3	-12
CC(C)C(C(=O)OCC(=O)c1cccc([N+](=O)[O-])c1)N1C(=O)[C@@H]2[C@H]3CC[C@H](C3)[C@@H]2C1=O (stereo partly drawn)	5	0	2	-33*	-4	2
O=C(Cn1ncn2cccc2c1=O)NCc1cccc(Br)c1	-1	0	1	2	1	0
CC(C)c1ccc(NC(=O)CSc2nc3c(=O)[nH]cnc3n2CC2CCCO2)cc1 (stereo not drawn)	10	.	.	.	.	.
COc1cc(-c2nnc(-c3cccnc3)o2)cc(OC)c1OC	-3	1	1	-88*	0	-11
CCOC(=O)c1ccc(Nc2nc3ccccc3nc2NS(=O)(=O)c2ccc(Cl)cc2)cc1	-4	0	15	-40*	-6	-2
COc1ccc(OCC(=O)N2CCC(c3nc4ccccc4s3)CC2)cc1	-3	0	5	-11	-1	-1
COc1cccc(C(C2=C(O)CC(C)(C)CC2=O)C2C(=O)CC(C)(C)CC2=O)c1 (stereo not drawn)	-4	0	1	-2	34*	-3
O=C(COC(=O)COc1ccc(Cl)cc1Br)NCc1cccs1	0	0	0	-32*	12	-9
Cc1nc2ccc([N+](=O)[O-])cc2c(=O)n1Cc1ccc([N+](=O)[O-])cc1	1	0	5	-62*	-20	-6
O=C(Nc1nc(-c2ccc(Br)s2)cs1)C1CCC1	-10	.	.	.	.	.
